Sampled rows, rich in hits. Any-hit rate of the full collection: about 2.4%.
Hck-Nef inh – blocks Nef-activated human Hck kinase; inhibition, % at 20 µM; actives 0.68% (n = 220,000); AID 463187; Recombinant Hck-YEEI plus Nef, Z-Lyte FRET kinase assay; P08631;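 active = Hck-Nef kinase inhibition above about 50%, limit read from the data; inactive = inhibition below that limit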
Target sequence (P08631 whole entry, looked up): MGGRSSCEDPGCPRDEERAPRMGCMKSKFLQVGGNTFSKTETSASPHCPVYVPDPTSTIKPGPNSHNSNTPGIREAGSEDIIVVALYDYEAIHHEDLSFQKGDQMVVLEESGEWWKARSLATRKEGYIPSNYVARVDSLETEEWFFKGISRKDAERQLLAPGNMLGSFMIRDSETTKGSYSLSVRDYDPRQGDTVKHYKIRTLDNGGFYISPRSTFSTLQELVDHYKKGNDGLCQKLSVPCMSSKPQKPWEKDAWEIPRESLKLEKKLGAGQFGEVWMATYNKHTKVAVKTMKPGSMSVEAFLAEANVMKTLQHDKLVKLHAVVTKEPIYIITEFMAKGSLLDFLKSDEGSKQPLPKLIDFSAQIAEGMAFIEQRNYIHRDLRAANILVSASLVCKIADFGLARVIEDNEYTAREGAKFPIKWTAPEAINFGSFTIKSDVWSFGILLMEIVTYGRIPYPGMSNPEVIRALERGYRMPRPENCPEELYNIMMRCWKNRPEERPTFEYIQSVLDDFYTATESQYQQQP
PGE2 EP2 inh – EP2 receptor (human) inhibition | C6 glioma cells expressing human EP2, cAMP TR-FRET; cells stimulated with saturating PGE2 | inhibition, % at 25 µM | actives 0.52% (n = 260,000) | AID 1422;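 active = percent inhibition above 40 after rounding to a whole number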;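 also: rat C6 glioma host cells with rolipram phosphodiesterase inhibitor present; the protocol text gives 20 µM as final concentration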
p97 inhibitor – inhibitors of human p97 ATPase. actives 0.42% (n = 220,000). inhibition, % at 8 µM. P55072. AID 1481. recombinant p97 ATPase, Kinase-Glo ATP luminescence, 3 h; in the data active = inhibition above about 15%
EP2 mod – modulators of human EP2 prostaglandin E2 receptor. P43116. EP2-expressing cells, cAMP HTRF FRET, PGE2 co-stimulation. induction, % at 25 µM. actives 0.83% (n = 260,000). AID 940;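 active = compounds whose cAMP rise, as percent of the full-agonist control response, exceeds 60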;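 also: rat C6 glioma line stably carrying human EP2 under a CMV promoter; the protocol text gives 20 µM as final concentration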
Arbovirus inh – arbovirus infection inhibition | arbovirus infection cell-based antiviral screen | inhibition, % at 10 µM | actives 0.37% (n = 200,000); in the data active = inhibition above about 30%
EP2 confirm – EP2 receptor cAMP induction, counter-screens negative; AID 1080; C6 glioma EP2 cells, cAMP HTRF induction; plus low (about EC15) PGE2 agonist; actives 47% (n = 1,300); shares compounds with EP2 mod; calls only at 20 µM (by protocol);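 active = cAMP induction above 50% in the main assay while under 30% in all four parallel counter assays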;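 also: rat C6 glioma cells stably expressing human EP2 receptor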
A number is an active result; . = inactive; / = no result shown; + = active, no number.

SMILES	Hck-Nef inh	PGE2 EP2 inh	p97 inhibitor	EP2 mod	Arbovirus inh	EP2 confirm
CCOC(=O)c1sc2nc(C)nc(N3CCN(c4ncccn4)CC3)c2c1C	.	.	.	67	.	.
COc1ccccc1N(CC(=O)NC1CCCC1)C(=O)Cn1nnc(-c2ccc(C)cc2)n1	/	.	/	.	/	/
N#Cc1c(N2C(=O)Nc3ccccc3N2O)sc2c1CCCC2	.	.	.	.	.	/
CC1(C)CC(=O)C2=C(C1)Nc1ccccc1NC2c1cc(O)ccc1O (stereo unspecified)	/	47	/	.	/	/
c1ccc(Cn2nnnc2C(c2cccs2)N2CCN(c3nc4ccccc4s3)CC2)cc1 (stereo unspecified)	/	.	/	.	/	/
CC1(C)CC(n2c(=S)[nH]c3ccccc3c2=O)CCO1 (stereo unspecified)	.	/	.	.	.	/
CSc1ccc(-c2nnn(Cc3ccccn3)n2)cc1	.	.	.	.	.	/
O=C(CN1CCC(O)(c2cccnc2)CC1)N1CCCCC1	/	/	/	.	/	/
O=C(COc1ccc2ccccc2c1)NNC(=O)Cc1cccc2ccccc12	.	.	.	.	.	/
CN(C)CCNc1nc2c(c(=O)n(C)c(=O)n2C)n1C	/	.	/	.	/	/
COC(=O)CC1C(C)(C)C(OC(C)=O)[C@@H]2[C@@H](OC(C)=O)[C@]34O[C@@]2(O)[C@]1(C)C3CC[C@]1(C)C4=CC(=O)O[C@H]1c1ccoc1 (stereo partly specified)	/	.	/	.	/	.
CS(=O)CCNC(=O)CN1N=C(C(C)(C)C)Cn2c(cc3ccccc32)C1=O (stereo unspecified)	/	.	/	.	/	/
CN(C)c1ncc(S(=O)(=O)c2ccc(Cl)cc2)c(-c2ccccc2)n1	.	.	.	80	.	+
COc1ccccc1OCCn1c(=O)sc2ccccc21	.	.	.	.	.	/
Cn1cc(/C=C2\SC(=O)NC2=S)c2ccccc21	.	.	.	.	.	/
Cc1cccc(OCCCC(=O)N2CCCc3ccccc32)c1C	.	.	.	82	.	+
COc1ccc(C(=O)Nc2sc3c(c2C(=O)O)CC(C)(C)OC3)cc1	.	.	.	.	34	/
CCn1c(SCC(=O)Nc2ccc(F)c(Cl)c2)nc2c1c(=O)n(C)c(=O)n2C	/	.	/	.	/	/
CCOC(=O)C1(Cc2cccc(OC)c2)CCN(Cc2cccc(OC)c2O)CC1	.	.	.	.	33.2	/
O=C1CCCc2ccccc2N1Cc1cccc(Cl)c1	.	.	.	72	.	.
COCCOC(=O)C1=C(C)NC(SCC(=O)NC(C)(C)C)=C(C#N)C1c1ccco1 (stereo unspecified)	.	.	.	.	.	/
COc1ccc(C2=Nn3c(nnc3-c3ccccn3)SC2)cc1OC	.	.	.	.	.	/
N#CCCN(Cc1cccnc1)C(=S)Nc1ccccc1Cl	.	.	.	.	.	/
COc1ccc(Cl)cc1NC(=O)C1=C(C)NC(=O)NC1c1ccc(OC)c(OC)c1 (stereo unspecified)	/	.	/	.	/	/
COc1ccc2cc(C(c3nnnn3Cc3ccc(F)cc3)N3CCCCC3)c(=O)[nH]c2c1 (stereo unspecified)	/	.	/	.	/	/
SMILES	Hck-Nef inh	PGE2 EP2 inh	p97 inhibitor	EP2 mod	Arbovirus inh	EP2 confirm
OC1(c2ccccc2F)CCN(Cc2ccnn2C2CCCCO2)CC1 (stereo unspecified)	/	.	/	.	/	/
CCOC(=O)C(C)n1ncc2c3sc(C)cc3n(Cc3ccc(F)cc3)c2c1=O (stereo unspecified)	/	/	/	65	/	/
CCC(c1nnnn1Cc1cccs1)N1CCN(c2cccc(C)c2C)CC1 (stereo unspecified)	/	.	/	.	/	/
CCOc1ccc(-n2c(=S)sc3c(=O)[nH]c(SCC(=O)NCc4ccco4)nc32)cc1	.	.	.	.	.	/
CC(C)n1cc(-c2ccc(Cl)cc2)cc(C#N)c1=O	.	.	.	68	.	.
O=C(O)CCCN1C(=O)/C(=C\c2ccco2)SC1=S	.	.	.	74	.	+
CN(/N=C\c1ccc(O)c(O)c1)c1nc(-c2ccccc2)cc(-c2ccccc2)n1	.	.	.	67	.	.
CCn1c2cc(C)oc2c2cnn(CC(=O)NC3CCCC3)c(=O)c21	/	/	/	.	/	/
Cc1cc(N/N=C/c2ccc(O)c(C)c2O)nc(-c2ccccc2O)n1	.	91	.	.	.	/
O=C(c1ncoc1-c1ccc(F)cc1)N1CCN(c2ncccn2)CC1	/	.	/	.	/	/
COc1ccc(-c2ocnc2C(=O)NCCc2cccc(F)c2)cc1OC	/	.	/	.	/	/
Cc1cc(C)n(CCOc2ccc(Cl)cc2Cl)n1	.	.	.	73	.	+
COC(=O)c1ccsc1NC(=O)C1COc2ccccc2O1 (stereo unspecified)	.	.	.	.	31	/
O=c1cc2c(nn1Cc1c(Cl)cccc1Cl)-c1ccccc1CC2	.	.	.	78	.	+
Cc1ccc(N(CC(=O)N/N=C/c2ccc(OC3CSC3)cc2)S(=O)(=O)c2ccccc2)cc1	.	.	.	76	.	+
O=C(Oc1ccc(-c2nccc(-c3ccccn3)n2)cc1)c1cccc(C(F)(F)F)c1	.	.	.	67	.	.
COc1ccc(-c2ccc(Nc3ccccc3Br)nn2)cc1OC	/	.	/	.	/	/
COc1cc2c(cc1OC)C(c1ccccc1)N(CC1=CCCOC1)CC2 (stereo unspecified)	/	.	/	.	/	/
NC(=O)CCN1CCOCC1	/	.	/	.	/	/
O=C1CCCc2ccccc2N1Cc1c(Cl)cccc1Cl	.	.	.	72	.	+
CC1CCCCC12NC(=O)N(CC(=O)Nc1sc3c(c1C(N)=O)CCC3)C2=O (stereo unspecified)	.	/	.	.	.	/
S=C(NCCc1ccccc1)N1CCn2cccc2C1c1cccnc1 (stereo unspecified)	.	.	.	.	.	/
CCOC(=O)c1c(CC(C)C)csc1N	.	.	.	72	.	.
COc1ccc(-n2c(-c3cccc(OC)c3)nc(=S)c3c2CCCC3)cc1	.	.	.	77	.	.
Cc1cccc2cc(C#N)c(SCC(=O)N3CCC(C)CC3)nc12	.	.	.	.	.	/
COc1ccc(C2=Nn3c(nnc3-c3ccccc3OC)SC2)cc1OC	.	.	.	74	.	.
CCOc1ccc2nc(SCC(=O)Nc3ccc(OC)c(OC)c3)c(C#N)cc2c1	/	.	/	.	/	/
CCCc1nc(SC2CCCC2)c2c(=O)n(C)c(=O)n(C)c2n1	.	.	/	79	.	+
CCOC(=O)c1ccc(CC2S/C(=C(\C#N)C(C)=O)NC2=O)cc1 (stereo unspecified)	.	.	.	.	.	/
Brc1ccccc1Cn1c(-c2cscn2)nc2ccccc21	.	.	.	80	.	+
